Laboratory results: PubChem BioAssay AID602313 (National Center for Advancing Translational Sciences (NCATS), 2012)
The whole screen tested about 390,000 compounds, of which about 760 (0.19%) were called active. About 3% were inconclusive and are not listed. The sample holds actives, similar compounds and a random draw of the others, so the mix is not that of the screen. Unmarked numbers belong to inactive results. Calls follow the shape of the dose curve; as a rule, active = well fitted inhibition curve with a large enough effect; inconclusive = small, poorly fitted or top-dose-only effect; inactive = flat fitted curve, though single readings scatter.

Assay: qHTS for Inhibitors of Vif-A3F Interactions: qHTS; also: nearly all actives have a fitted effect of over 65% in size; as to activity, negative = active: % of control where 0% means no effect
Conditions: HeLa A3F-eYFP + Vif (tagged APOBEC3F with the HIV-1 protein that degrades it), YFP fluorescence increase; series mostly up to 46.1 µM; activity, negative = active: at the top concentration
Text: The recent discovery and characterization of host restriction factors, which provide a potent defense to invading retroviruses, has provided new targets for antiviral drug development. APOBEC3G (A3G) and APOBEC3F (A3F) are potent cytidine deaminases that block HIV-1 replication; HIV-1 expresses the Vif protein, which counteracts A3G and A3F by binding to them and inducing their proteasomal degradation. The Vif-A3G and Vif-A3F interactions provide two potential targets for development of small molecules which can interfere with the ability of Vif to degrade A3G or A3F. […] To identify inhibitors that can interfere with Vif mediated degradation of A3G and A3F, we have developed Hela cell lines that stably express A3G or A3F tagged with eYFP at the C-terminal end (A3G-eYFP or A3F-eYFP, respectively) and Vif. In the absence of an inhibitor, Vif induces degradation of A3G-eYFP and A3F-eYFP, and the cells are not fluorescent. In the presence of an inhibitor, it is expected that Vif will be unable to degrade A3G-eYFP and/or A3F-eYFP, resulting in an increase in yellow fluorescence. In this assays Vif A3F was screened against the Molecular Library Small Molecule Repository (MLSMR). NIH Chemical Genomics Center [NCGC] NIH Molecular Libraries Probe Centers Network [MLPCN] MLPCN Grant: MH093245 Assay Submitter (PI): Vinay Pathak, National Cancer Institute
5 uL of 700 cells/well of A3F-YFP cells are dispensed into black, clear bottom plates. The plates are incubated overnight at 37 deg C. 23 nL of compounds are added by pintool. The plates are incubated overnight at 37 deg C and then read on the TTP Acumen (Ex 488/ Em 500-530).
Potency is read from the fitted curve at half-maximal effect.

Row | Structure (SMILES) | activity, negative = active | Potency
1 | Cc1ccc(NC(=O)c2oc3ccc(S(=O)(=O)N4CCCCC4)cc3c2C)cc1Cl | 0.769% | 
2 | COc1ccc(NC(=O)c2sc3nc(-c4cc5cccc(OC)c5oc4=O)[nH]c(=O)c3c2C)cc1 | 6.98% | 
3 | CCc1nnc(SCc2c(F)cccc2Cl)c2cc3sccc3n12 | 10.3% | 
4 | CC(=O)c1cccc(NC(=O)C2CCCN(S(=O)(=O)c3cccc4nonc34)C2)c1 (stereo unspecified) |  | 31.6 µM (active)
5 | CSc1ccc(C2c3c(oc4ccccc4c3=O)C(=O)N2CCCN2CCOCC2)cc1 (stereo unspecified) | 8.49% | 
6 | COc1ccc(-c2noc(CSc3nc(C)cc(=O)[nH]3)n2)cc1OC | 0.209% | 
7 | O=C(NCc1ccco1)C1CCCN(S(=O)(=O)c2cccc3nonc23)C1 (stereo unspecified) | 1.03% | 
8 | COc1ccc(-c2nc3cnccn3c2NC(C)(C)CC(C)(C)C)cc1O | 5.18% | 
9 | COC(=O)c1ccccc1NC(=O)Cn1c(=O)cc(C)c2c(C)nn(-c3cccc(Cl)c3C)c21 | -10.3% | 
10 | Cc1nnc(NCc2ccccc2)c2c1nnn2Cc1ccc(F)cc1 | 2.27% | 
11 | Cc1cc(C)cc(NS(=O)(=O)c2cc3c(cc2C)NC(=O)CO3)c1 | 3.35% | 
12 | CCCOC(=O)c1c(NC(=O)c2cc3nc(-c4ccc(OC)cc4)cc(C(F)(F)F)n3n2)sc2c1CCCC2 | 1.95% | 
13 | CCNC(=O)c1cc2n(n1)CCCN(Cc1ccc(C)cc1)C2=O | -0.301% | 
14 | O=C(OC12CC3CC(CC(C3)C1)C2)c1ccc(NCc2cc(O)ccc2O)cc1 |  | 22.4 µM (active)
15 | COc1ccc(-c2cn3c(n2)sc2cc(C(=O)Nc4ccc(F)cc4)ccc23)cc1 | 0.115% | 
16 | CC(C)c1ccc(C2CC(=O)N3CN(C4CCCCC4)CSC3=C2C#N)cc1 (stereo unspecified) | 1.95% | 
17 | CCOc1cc(C(=O)NCCc2csc3nc(-c4ccc(C)cc4)nn23)cc(OCC)c1OCC | 5.51% | 
18 | O=C(NCc1ccccc1)c1ccc2c(c1)nc1n2CCCCC1 | 0.601% | 
19 | O=C(C[n+]1ccc2c(c1)nnn2-c1ccccc1)c1ccc(Cl)cc1 | -10.2% | 
20 | Cc1ccc(OCCSc2nc3ccc(NC(=O)COc4ccc(C)cc4)cc3s2)cc1 | -0.244% | 
21 | Cc1ccc(Cc2nc3ccccc3nc2SCC(=O)Nc2cccc(C(F)(F)F)c2)cc1 | -7.16% | 

Row | Structure (SMILES) | activity, negative = active | Potency
22 | Cc1nn2c(=O)cc(COC(=O)CNC(=O)c3ccc(F)cc3)nc2s1 | -4.52% | 
23 | CCCCNC(=O)C1CCCN(c2nnc(C)c3c(C)n(-c4ccc(Cl)cc4)nc23)C1 (stereo unspecified) | 0.0194% | 
24 | CCOCCCNC(=O)c1c(NC(=O)Cc2coc3ccc(C)cc23)sc2c1CCC2 | -0.611% | 
25 | O=C(Cc1ccc(Cl)cc1)Nc1ccc2nn(-c3ccc(Cl)cc3)nc2c1 | 2.37% | 
26 | O=C(Nc1ccc(Br)cc1)c1cc2nc(-c3ccccc3)cc(-c3ccccc3)n2n1 | 4.65% | 
27 | CCOc1ccccc1C(=O)NCc1ccc2c(c1)CCN2C(=O)c1ccc(F)cc1 | -7.05% | 
28 | COC(=O)c1cc(C)sc1NC(=O)CC1Nc2ccccc2NC1=O (stereo unspecified) | -8% | 
29 | CCOC(=O)c1c(C)oc2nc(C)nc(N3CCN(c4ccc(OC)cc4)CC3)c12 | 0.623% | 
30 | COc1ccc(Cl)cc1S(=O)(=O)N1CCC(c2ccncc2)CC1 | 3.97% | 
31 | COc1ccc(NC(=O)CSc2nnc(-c3nnn(-c4ccc(F)cc4)c3C)o2)cc1 | -6.99% | 
32 | CCc1nn(CC(=O)N2CCN(c3ccc(Cl)cc3)CC2)c(=O)c2cc3occc3n12 | 0.0492% | 
33 | CCn1cc2nc(SCc3cccc(F)c3)n(CCc3ccccc3)c(=O)c2n1 | 4.66% | 
34 | Cc1cc(C)nc(-n2nc(C)cc2NC(=O)c2ccc(F)cc2F)n1 |  | 12.6 µM (active)
35 | Cc1ccc(Nc2c(-c3ccc(C)cc3)nc3cnccn23)cc1 | -7.53% | 
36 | CC(=O)N1CCCc2cc(S(=O)(=O)N3CCC(C(=O)NCc4ccc(F)cc4)CC3)ccc21 | -3.28% | 
37 | Cc1cccc(-n2c(O)c(C=Nc3ccccc3N)c(=O)[nH]c2=O)c1 | 9.05% | 
38 | O=C(Nc1cccc2c1N(C(=O)c1ccco1)CCC2)c1ccco1 | -2.72% | 
39 | S=C(NN=Cc1ccccn1)Nc1ccccn1 |  | 11.2 µM (active)
40 | Cc1ccc(S(=O)(=O)N(CC(=O)Nc2ccc(Cl)cc2Cl)c2ccccc2C)cc1 | -4.14% | 
41 | CCOc1ccc(S(=O)(=O)c2cn(Cc3ccc(OC)cc3)c3ccc(F)cc3c2=O)cc1 | 2.26% | 
42 | Cc1cccc(Cn2c(SCc3ccc(C(=O)N4CCC(C)CC4)cc3)nc3ccncc32)c1 | -1.49% | 

Row | Structure (SMILES) | activity, negative = active | Potency
43 | COc1cc(OC)c(OC)cc1/C=C/c1nc2ccccc2c(=O)n1-c1ccc(Br)c(C)c1 | 0.934% | 
44 | O=C(Nc1ccccc1F)C(c1ccccc1)N1Cc2ccccc2C1=O (stereo unspecified) | -3.86% | 
45 | Cc1nc2c(-c3ccccc3)c(C)nn2c(C)c1CCC(=O)NCCc1ccccc1 | -7.66% | 
46 | Fc1ccc(-c2nn(-c3ccccc3Cl)c3c2cnc2ccccc23)cc1 | 3.9% | 
47 | COc1ccc(NC(=O)Cn2cc(C(=O)c3ccncc3)c(=O)c3cc(C)ccc32)cc1Cl | 0.229% | 
48 | O=C(OCc1nc2ccccc2[nH]1)C1CCCCC1 | -2.45% | 
49 | O=C(COc1ccccc1)NCc1ccc2c(c1)CCN2C(=O)c1ccc(F)cc1 | -0.141% | 
50 | Cc1ccc2sc(N(Cc3cccnc3)C(=O)C3COc4ccccc4O3)nc2c1C (stereo unspecified) | -6.9% | 
51 | CCCCN(CC)CCCNC(=O)c1nn(C)c2c1CS(=O)(=O)c1ccccc1-2 | -0.187% | 
52 | O=C(/C=C/c1ccccc1)Nc1cc(-c2nc3cc(Cl)ccc3o2)ccc1Cl | -2.35% | 
53 | Cc1ccc(-n2nc(CO)c(C(=O)NCCc3ccccc3)n2)cc1 | -2.36% | 
54 | CCc1cccc(CC)c1NC(=O)Cn1c(=O)c(-c2cc(C)ccc2NC(C)=O)nc2ccccc21 | -4.89% | 
55 | COc1ccccc1NC(=O)c1oc2ccccc2c1NC(=O)C(C)C | -14.6% | 
56 | COc1ccc(-c2nn3c(-c4ccc(OC)cc4)nnc3c3ccccc23)cc1 | 3.72% | 
57 | CC(C)c1ccc(NC(=O)Cn2nnc(C(=O)NCCc3ccccc3)c2N)cc1 | -1.66% | 
58 | CCOc1ccc2oc(=O)cc(CN3CCN(C(=O)c4ccc(F)cc4)CC3)c2c1 | 8.67% | 
59 | CCOc1ccc(N2CC(c3nc4ccccc4n3CCOc3ccc(OC)cc3)CC2=O)cc1 (stereo unspecified) | 2.96% | 
60 | COc1ccccc1Nc1nc(N)nc(N)c1S(=O)(=O)c1ccccc1 | 6.16% | 
61 | CCN(CC)C(=O)CSc1nc2cc3c(cc2c(=O)n1CCCC(=O)NCc1ccc2c(c1)OCO2)OCO3 | -6.97% | 
